Pf Dd2 inh = inhibitors of Plasmodium falciparum Dd2 growth. P. falciparum Dd2 growth, SYBR Green, 72 h. Potency, µM (top dose mostly 28.9 µM), without a hit: top-dose activity, negative = inhibition, actives largely listed as inhibitors. hit rate 4.3% among 120,000; active = well fitted inhibition curve with a large enough effect;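 also: plate controls were DMSO vehicle for no effect and reference drug for full effect; nearly all actives have a fitted effect of over 65% in size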
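Readout: SYBR Green fluorescence, 485 nm excitation, 535 nm emission, after ~16 h lysis at 37C. Before that, Dd2-infected red cells (2.5% hematocrit) grew 72 h with compound, 29 uM top final concentration.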
The depositor's hits bear a star; i = inactive; [ ] = another dose, or the depositor's remark. The entries come from a sample that favours hits as a whole. Potency is read from the fitted curve at half-maximal effect.

SMILES	Pf Dd2 inh
CCOc1ccc(NC(=O)CSc2cn(CCNC(=O)c3ccccc3F)c3ccccc23)cc1	-18.1%
O=C(NC1CCCCC1)c1ccc2c(c1)sc1nc(-c3ccccc3)cn12	i
COc1cccc(CNC(=O)c2cc3c(s2)-c2ccccc2OC3)c1	17.5%
CC(C)CCNC(=O)c1ccc(-c2nnc3ccc(NC(=O)C4CCC4)cn23)cc1	2.82µM*
c1cc(-c2ccco2)cc(-c2nc(C3CCOC3)no2)c1 (centres undefined)	12.6µM*
O=C(CSc1nncn2c1cc1occc12)Nc1ccc(F)c(Cl)c1	-29.7%
CC(C)c1noc(-c2nc(-c3ccc4c(c3)OCO4)no2)n1	i
CC(=O)Nc1ccc([C@H]2OCC(=O)N[C@@H]2CO)cc1	-12.3%[44.1 µM]
CCOc1ccc(NC(=O)Cn2c(=O)n(CC3CCC(C(=O)NCCc4ccccc4)CC3)c(=O)c3ccccc32)cc1 (centres undefined)	-10.0%
O=C(NCc1ccccc1)N1CCN2C(=O)N(C3CCCCC3)C[C@H]2C1	-7.8%[44.1 µM]
C[C@@H]1C(=O)O[C@H]2[C@H]1CC[C@@]1(C)Cc3sc(NS(=O)(=O)c4ccc(F)cc4F)nc3[C@@H](C)[C@H]21	i
COc1ccccc1NC(=O)CN1C(=O)CSc2ccc(S(=O)(=O)N3CCCC3)cc21	-15.9%
Cc1ccccc1Nc1cc2c(nc1-c1ccccc1)nc(C(=O)NCCN(C)C)n2C	7.94µM*
Cc1ccc(-c2cc3c(ccn3C(C)C)c(C(=O)NCc3c(C)cc(C)[nH]c3=O)n2)cn1	7.08µM*
Cc1cc(NC(=O)N2C[C@@H](F)C[C@H]2C(=O)N2CCCCC2)ccc1Br	i
Cn1ccnc1C(=O)N1CCc2nn(C)c(=O)n2CC1	51.1%
O=C(NC1CCCCC1)N1CCC(N2C(=O)C3(CCCCC3)C2c2ccncc2)CC1 (centres undefined)	5.01µM*
CCOc1ccc(-c2nnc(SCC(=O)c3ccc(Br)cc3)n2-c2ccccc2)cc1	i
COc1ccc(-c2cc3ccc(O)c(CN4CCOCC4)c3oc2=O)cc1OC	10µM*
COCCOC1CN(C2CCN(C(=O)c3cnccn3)CC2)C12CCCCC2 (centres undefined)	-20.8%
CCOc1ccccc1CN1CCC2(CCN(C(C)=O)CC2)Oc2ccccc21	-27.4%
CC(=O)N1CCC([C@@H]2CN(C3CCSCC3)C[C@H]2CO)CC1	0.6%
C#CCN(C)CC[C@@H]1CC[C@H](O)[C@@H](C(=O)N(C)Cc2ccccc2)O1	-12.4%[44.1 µM]
COc1ccc(C(=O)N2CCC(N3CCNC3=O)CC2)cc1	3.8%[44.1 µM]
O=C(c1cnccn1)N1CCN(c2cc(-c3ccc(Cl)cc3)[nH]n2)CC1	i
SMILES	Pf Dd2 inh
Cc1cc(Nc2cccc(C(F)(F)F)c2)nc2ccc(NC(=O)Cc3ccc(Cl)cc3)cc12	11.2µM*
CCN(CC)C(=O)c1ccc(CN2C(=O)NC3(CCS(=O)(=O)CC3)C2=O)cc1	-2.2%
CCCS(=O)(=O)N1C[C@@H](Oc2cccnc2)C[C@@H]1C(=O)NC	4.2%
CCCCn1c(C(C)NC(=O)c2ccccc2)nc2ccccc21 (centres undefined)	i
CC(C)c1nnc(C2CN(C(=O)c3cnccn3)CC23CCOCC3)o1 (centres undefined)	-21.0%
c1ccc(-c2noc(-c3cncnc3Nc3ccc4c(c3)OCCO4)n2)cc1	i
Clc1ccccc1C1Cn2cnc(-c3nc(-c4ccccn4)no3)c2CO1 (centres undefined)	6.31µM*
CN(C)C(=O)c1cc2c(s1)CCC(C(=O)N1CCN(c3ccccc3)CC1)C2 (centres undefined)	i
CCNC(=O)N[C@H]1C[C@@H](Cc2cc(-c3ccccc3)on2)C1(C)C	-15.9%[44.1 µM]
O=C(NCc1nc(-c2cccc(F)c2)c(-c2ccccn2)[nH]1)[C@@H]1C[C@@H](O)CN1	13.4%
O=C1[C@H]2CN(Cc3ccc(C(F)(F)F)cc3)C[C@H]2C(=O)N1CCc1ccccc1	i
O=C1CCCCN1CCCC(=O)N1CCOC(CC2CCCCC2)C1 (centres undefined)	0.5%
O=S(=O)(NC1CCc2nnc(C3CC3)n2CC1)c1cccnc1 (centres undefined)	31.8%
Cc1ccc2[nH]c(CN(Cc3cnn(C)c3)C3CC3)cc(=O)c2c1	-10.2%
Cc1ncccc1C(=O)N1CCCCCCNC(=O)[C@@H]2CCCC[C@@H]21	3.4%
CN(C)c1ccc(C(CNS(=O)(=O)c2ccc(Cl)cc2)N2CCCC2)cc1 (centres undefined)	12.6µM*
CCOc1ccc(C2c3c(-c4ccccc4O)n[nH]c3C(=O)N2Cc2ccncc2)cc1 (centres undefined)	14.1µM*
N#Cc1ccc(C(=O)NC2CCN(c3cc(-c4ccc(Cl)cc4)[nH]n3)CC2)cc1	i
CC(=O)Nc1ccc(C(=O)N2C3CCC2CN(C(C)C)C3)cc1	10.7%
Cc1cc2nc(CO[C@H]3CN(C4CCOCC4)C[C@H]3F)[nH]c2cc1C	i
COc1ccc(CCNc2ncnc3c2CN(c2ccc(OC)cc2)C(=O)CN3C)cc1	-13.8%
CN(C)CCCC(=O)N1CCC2(CC1)CN(C(=O)CCC(=O)O)CCO2	3.2%
COCCN1C(=O)c2ccccc2C(C(=O)NCc2ccccc2)C12CCCCC2 (centres undefined)	-28.5%
CCN1CCN(C(=O)CC2CCCN(c3cnn(CCOC)c(=O)c3)C2)CC1 (centres undefined)	-23.2%
Cc1cccc(CN2C(=O)c3ccccc3S(=O)(=O)c3ccc(C(=O)NCCC4=CCCCC4)cc32)c1	-12.6%
SMILES	Pf Dd2 inh
O=C1NC(=NC2CCCCC2)C2(CCN(Cc3ccc(F)cc3)CC2)N1c1cccnc1	3.9%
CCC1CCc2c(sc(NC(=O)C3c4ccccc4Oc4ccccc43)c2C(=O)OC)C1 (centres undefined)	12.6µM*
CCCN(CC1CCOC1)S(=O)(=O)c1ccc(Br)s1 (centres undefined)	19.4%[5.79 µM]
Cc1noc([C@@H]2CC(F)(F)CN2C(=O)c2cocn2)n1	41.2%
COCCn1c(=O)[nH]c2cc(C(=O)NCc3ccccc3Cl)ccc2c1=O	-17.9%
Cn1cc(-c2cc(-c3ccncc3)c3cncn3c2)cn1	i
COc1ncc(-c2n[nH]c3c2CC(=O)N(c2ccccc2)C3)cn1	14.0%[44.1 µM]
O=C(C1CC1)N1CCCC(c2nc(CCOCC3CCOCC3)no2)C1 (centres undefined)	-3.7%
O=C(NC1CCN(c2cc(-c3ccc(Cl)cc3)[nH]n2)CC1)c1ccc2[nH]ccc2c1	-14.7%
COc1cc(NC(=O)Cn2c(-c3ccc(F)cc3)nc(C)c(CCO)c2=O)cc(OC)c1	11.2µM*
O=C1COCCN1C1CCN(Cc2ccsc2)CC1	14.7%[44.1 µM]
O=C(Nc1ccc(Cl)cc1Cl)c1cnn2c1CN(C(=O)c1ccccc1F)CC2	-1.3%
COc1ccc(C(=O)N[C@@H]2C=C[C@@H](c3c(C)nn(-c4ccc(C(F)(F)F)cc4)c3C)C2)cc1	-6.7%
Cc1ccccc1S(=O)(=O)N1CCn2nnc(CCC(=O)NC3CC3)c2C1	18.1%
CCCNC(=O)N1CCc2c(sc3ncnc(N4CCN(C)CC4)c23)C1	-4.8%
O=C(NCc1ccccc1)c1nc2c(o1)CCN(Cc1ccc(F)c(Cl)c1)CC2	-21.2%[44.1 µM]
Clc1cccc(Nc2cnc3ccc(N4CCOCC4)nn23)c1	-9.4%[44.1 µM]
CO[C@H]1C(=O)N(C2CCN(S(=O)(=O)c3cccs3)CC2)[C@H]1c1ccncc1	7.6%
Cc1cnc(CCNC(=O)C2(c3ccccc3)CC2)n1C1CCCCCC1	2.24µM*
CCc1ccc(-n2c(=O)c3cccnc3n2CC(=O)NCc2ccc(F)cc2)cc1	-20.8%
CCn1ncc(N2CCC(NC(=O)c3ccc(C)c(C)c3)CC2)cc1=O	-10.4%
COC(=O)[C@H](Cc1ccc(OC)cc1)NC(=O)[C@H]1CN(S(=O)(=O)c2ccccc2)CCN1C(=O)NC1CCCCC1	11.2µM*

Source: PubChem BioAssay
